Where “and” joins values, the source holds several entries; their conditions need not be identical. Identical values can stand only once. Results filed as inconclusive are left out. Where a call stands in place of a potency, no number is given. Where a structure was tested more than once in an assay, its records may differ in their call. Calls of active or inactive are those of the source. Calls come from the whole dose curve.
biological target: Muscarinic acetylcholine receptor M1 (Homo sapiens) (UniProt P11229); test: Cholinergic receptor muscarinic 1 (CHRM1) small molecule antagonists, cell-based qHTS assay (AID 1963588); conditions: CHRM1-CHO antagonist mode, calcium flux fluorescence; series mostly up to 61.5 µM; activity, negative = inhibition: at the top concentration; note: nearly all actives have a fitted effect of over 40% in size
How it was run: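 Compounds were tested at 15 concentrations in three independent runs. Dye-loaded CHRM1-CHO cells were exposed 5 min at room temperature before stimulation by acetylcholine added at 50nM. Intracellular calcium was read kinetically on FDSS for 3 min.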
Potency is the fitted concentration of half-maximal effect.

Muscarinic acetylcholine receptor M1 (Homo sapiens), sequence (P11229 whole entry, looked up): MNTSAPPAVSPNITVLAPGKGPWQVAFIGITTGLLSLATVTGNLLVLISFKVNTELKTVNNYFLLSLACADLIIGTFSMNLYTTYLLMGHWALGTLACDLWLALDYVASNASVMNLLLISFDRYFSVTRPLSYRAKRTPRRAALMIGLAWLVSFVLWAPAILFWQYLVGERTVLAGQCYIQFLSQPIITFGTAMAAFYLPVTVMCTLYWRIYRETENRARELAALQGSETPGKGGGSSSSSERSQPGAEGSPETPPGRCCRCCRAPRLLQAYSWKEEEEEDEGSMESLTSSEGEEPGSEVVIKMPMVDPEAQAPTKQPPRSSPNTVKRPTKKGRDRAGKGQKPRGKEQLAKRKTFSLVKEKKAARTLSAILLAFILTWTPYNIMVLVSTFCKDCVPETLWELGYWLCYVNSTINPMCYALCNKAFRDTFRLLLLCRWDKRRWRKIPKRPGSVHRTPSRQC

SMILES | Potency | activity, negative = inhibition
Cc1ccc(N)cc1Cl | inactive | 
Cc1ncc(CNC(=O)N(CCCl)N=O)c(N)n1 |  | 0.838% [at 28.3 µM] (inactive)
O=C(O)COc1cc(Cl)c(Cl)cc1Cl | inactive | 
Clc1ccc(Cl)c(Cl)c1 | inactive | 
CCOC(=O)CC(SP(=O)(OC)OC)C(=O)OCC (stereo not drawn) | inactive | 
CCCC[n+]1ccc(C)cc1 | inactive | 
CCCCCCCCCCCCCCCCn1cc[n+](C)c1 | inactive and 950 nM (active) and 2.66 µM (active) | 
COc1ccc(N)cc1 | inactive | 
O=C(O)c1ccc(=O)[nH]c1 |  | 7.51% [at 28.3 µM] (inactive)
O=[N+]([O-])c1cc(Cl)c(Cl)c(Cl)c1 |  | 0.615% (inactive)
c1ccc(NNc2ccccc2)cc1 | inactive | 
CCCSC(=O)Cl |  | -8.26% (inactive)
COCCl | inactive | 
O=C1C2CC=CCC2C(=O)N1SC(Cl)(Cl)Cl (stereo not drawn) | inactive | 
CNC(=O)N(C)c1nnc(C(C)(C)C)s1 |  | 14.3% (inactive)
COc1cc(N)c(Cl)cc1C(=O)NC1CN2CCC1CC2 (stereo not drawn) |  | 9.38% [at 28.3 µM] (inactive)
CCCCCCCCCl | inactive | 
COc1cc(OC)nc(NC(=O)NS(=O)(=O)c2ncccc2C(=O)N(C)C)n1 |  | -1.61% (inactive)
NC(=S)c1c(Cl)cccc1Cl |  | 11.7% (inactive)
NNC(N)=S | inactive | 
OCCCCO | inactive | 
NNC(=O)c1ccccc1 |  | 9.56% (inactive)
CCCCCCCCCCCCCCCCCC(=O)O | inactive | 
O=C(NC(=O)c1c(F)cccc1F)Nc1ccc(Cl)cc1 | inactive | 
Nc1ccc(Cl)c(Cl)c1 | inactive | 
CCOP(=O)(OCC)OP(=O)(OCC)OCC |  | 18.4% (inactive)
CC1C=[C-]C=C1.[C-]#[O+].[C-]#[O+].[C-]#[O+].[Mn] | inactive | 
CCOP(=O)(OCC)SCCSCC | inactive | 
